Most compounds without a hit are left out; they make up all but 2.5% or so of the library.
EWS-Fli block: blocks EWS/Fli oncoprotein-driven transcription; A673 NR0B1-luciferase reporter, viability-normalised; inhibition, % at 12.6 µM; 350,000 tested, 0.67% active; AID 651661;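 active means mean inhibition of at least 50% after viability correction, with every replicate also passing that limit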;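 further: firefly luciferase signal divided by Alamar Blue viability fluorescence both relative to DMSO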
PAX8 reporter: PAX8 transcriptional activity inhibition; RMG-I TPO-luciferase reporter, SteadyGlo, 24 h; inhibition, % at 12.6 µM; 360,000 tested, 1.2% active; AID 652154;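 active means mean replicate inhibition at least 60% with every replicate also reaching 60%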;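 further: luciferase light reporting Pax8 driven TPO promoter activity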
GAA850 FXN act: activators of GAA850 frataxin (FXN) promoter. 360,000 tested, 0.56% active. HEK293 lucGAA850 FXN promoter luciferase reporter, 24 h; percent of 10 µM SAHA response. AID 540364. activation, % at 6 µM;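 active means activation above the average of all compounds screened plus 3 SD, cutoff fixed separately per campaign, cut at about 7.5% in these data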
HIV Env fusion: HIV envelope-mediated fusion inhibition | HeLa-JRFL Env/CEM21 cell fusion, luciferase | AID 651610 | inhibition, % at 12.3 µM | 360,000 tested, 1.1% active;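 active means mean replicate inhibition score of at least 50 and every replicate individually at or above 50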
F508del corr: CFTR F508del correction in bronchial cells | CFBE cells, YFP halide quenching; stimulated with forskolin plus potentiator P3; % fluorescence drop versus neutral controls | activity (quench increase), % at 7.58 µM | 350,000 tested, 0.36% active | AID 720511;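 active means mean added fluorescence quench of at least 8% versus neutral control, with both replicates also reaching 8%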;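 further: cells transiently co-express mutant CFTR-F508del with the halide-sensitive YFP; corrector assay measuring rescue of mutant channel to the surface after 24 h compound exposure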
DNA binder FP: binds DNA displacing acridine orange; shares compounds with EWS-Fli block; salmon sperm DNA acridine orange fluorescence polarization; AC35, µM (doses to about 68 µM); 640 tested, 2% active;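 active means fitted curve reaches a 35% signal fall AC35 below twice the sample's top valid tested dose, actives reach about 48 µM in these data; inactive means the rest, including activity in the rising direction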;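 further: lower polarization ratio signals compound binding to DNA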
Hits are given with their value.

c1ccc2c(c1)[IH]c1ccccc1-2 was read as EWS-Fli block inactive, PAX8 reporter 64.4, GAA850 FXN act inactive, HIV Env fusion inactive and F508del corr inactive.
O=C1NC(=S)NC(=O)C1=Cc1cccn1-c1ccc(O)cc1 was read as EWS-Fli block 71.5, PAX8 reporter inactive, GAA850 FXN act inactive, HIV Env fusion inactive, F508del corr inactive and DNA binder FP inactive.
Screening N#Cc1cccc(-c2ccc([C@H]3[C@H](CO)N4CCCCN(C(=O)Cc5ccccc5)C[C@@H]34)cc2)c1 returned EWS-Fli block inactive, PAX8 reporter inactive and F508del corr inactive.
For C[C@@H]1O[C@@H](O[C@@H]2C=C3CC[C@@H]4C(CC[C@]5(C)[C@@H](c6ccc(=O)oc6)CC[C@]45O)[C@@]3(C)CC2)[C@H](O)[C@H](O)[C@H]1O (stereo partly specified) the results were EWS-Fli block 71, PAX8 reporter 108, GAA850 FXN act inactive, HIV Env fusion 93, F508del corr 24 and DNA binder FP inactive.
For O=C(Cc1ccccn1)N1CCCCN2[C@@H](CO)[C@H](c3ccc(Br)cc3)[C@@H]2C1 the results were EWS-Fli block inactive, PAX8 reporter inactive and F508del corr inactive.

Screening data (PubChem BioAssay)
